Among the data in PMC7862700, “An all-to-all approach to the identification of sequence-specific readers for epigenetic DNA modifications on cytosine” are binding signal values, retold here.

What all share (test): DAPPL (digital affinity profiling via proximity ligation, sequencing); 10 mM Tris-HCl pH 7.5, 50 mM NaCl, 1 mM DTT, 4% glycerol, room temperature, 30 min; GST-TFs on glutathione beads, 16-mer random dsDNA library, 0.1% formaldehyde crosslink after washing; high values mean tight binding
The target of experiment [1] is T1, FEV (Homo sapiens, UniProt Q99581 1-238).
T1 sequence: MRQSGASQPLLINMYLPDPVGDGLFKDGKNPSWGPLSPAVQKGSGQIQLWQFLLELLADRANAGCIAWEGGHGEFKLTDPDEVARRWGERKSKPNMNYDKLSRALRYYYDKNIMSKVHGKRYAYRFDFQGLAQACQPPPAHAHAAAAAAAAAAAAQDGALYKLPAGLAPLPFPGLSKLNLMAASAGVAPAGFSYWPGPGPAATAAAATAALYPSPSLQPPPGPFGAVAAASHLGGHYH
The following applies: protein: recombinant; tags: N-terminal GST; dsDNA, one strand shown. An outline of the steps:
(§1)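 Human transcription factors were made in yeast as GST fusions, captured on glutathione beads and barcoded with DNA. With a tag-only sample included, the pool was incubated with 200 nmole of a random double-stranded 16-mer DNA library in Tris/NaCl/DTT/glycerol buffer at room temperature for 30 min, then crosslinked with 0.1% formaldehyde after washing, ligated by proximity, amplified and sequenced. For binding signal, each hexamer's read frequency for a factor is divided by its frequency for the tag-only sample.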

Experiment [2] concerns the target ETV5 (Homo sapiens, UniProt P41161 1-510). Particulars: protein: recombinant; tags: N-terminal GST; dsDNA, one strand shown. In outline: as §1
Experiment [3] concerns the target HSF1 (Homo sapiens, UniProt Q00613 1-529). Particulars: protein: recombinant; tags: N-terminal GST; chain copies: 3; dsDNA, one strand shown. An outline of the steps: as §1
The target in experiment [4] is T2, SPIC (Homo sapiens, UniProt Q8N5J4 1-248).
T2 sequence: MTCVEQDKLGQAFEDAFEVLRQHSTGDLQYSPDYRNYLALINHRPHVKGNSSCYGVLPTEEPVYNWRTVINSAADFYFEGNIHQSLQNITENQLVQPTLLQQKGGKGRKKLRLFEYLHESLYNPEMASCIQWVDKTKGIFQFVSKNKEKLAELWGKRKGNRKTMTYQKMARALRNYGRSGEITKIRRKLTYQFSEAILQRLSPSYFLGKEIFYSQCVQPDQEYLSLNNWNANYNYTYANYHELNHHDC
Particulars: protein: recombinant; tags: N-terminal GST; dsDNA, one strand shown. In outline: as §1

Experiment [5] addresses ELF4 (Homo sapiens, UniProt Q99607 1-663). The following applies: protein: recombinant; tags: N-terminal GST; dsDNA, one strand shown. In outline: as §1
Experiment [6] deals with T3, ELK4 (Homo sapiens, UniProt P28324-2 1-405).
T3 sequence: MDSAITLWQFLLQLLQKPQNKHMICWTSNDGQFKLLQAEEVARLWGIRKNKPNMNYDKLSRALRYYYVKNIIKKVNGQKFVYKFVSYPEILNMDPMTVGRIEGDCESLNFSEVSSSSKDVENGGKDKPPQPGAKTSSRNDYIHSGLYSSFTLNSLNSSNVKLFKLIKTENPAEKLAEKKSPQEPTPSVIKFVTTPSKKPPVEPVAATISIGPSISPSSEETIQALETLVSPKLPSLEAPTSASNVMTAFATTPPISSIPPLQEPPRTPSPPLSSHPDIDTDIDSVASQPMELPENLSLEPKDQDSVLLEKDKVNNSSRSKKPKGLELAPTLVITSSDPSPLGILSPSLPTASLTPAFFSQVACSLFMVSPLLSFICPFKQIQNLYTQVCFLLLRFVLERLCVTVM
The following applies: protein: recombinant; tags: N-terminal GST; dsDNA, one strand shown. An outline of the steps: as §1

The target of experiment [7] is T4, ETV2 (Homo sapiens, UniProt O00321 1-342).
T4 sequence: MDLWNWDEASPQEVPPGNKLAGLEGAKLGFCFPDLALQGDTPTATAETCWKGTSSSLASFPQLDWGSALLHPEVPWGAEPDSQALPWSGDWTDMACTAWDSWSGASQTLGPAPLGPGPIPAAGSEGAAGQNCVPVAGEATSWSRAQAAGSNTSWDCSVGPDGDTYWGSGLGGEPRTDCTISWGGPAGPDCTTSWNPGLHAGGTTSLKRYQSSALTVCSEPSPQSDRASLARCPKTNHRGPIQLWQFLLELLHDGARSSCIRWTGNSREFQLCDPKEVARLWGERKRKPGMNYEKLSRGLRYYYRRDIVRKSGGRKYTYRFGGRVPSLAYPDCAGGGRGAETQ
The following applies: protein: recombinant; tags: N-terminal GST; dsDNA, one strand shown. An outline of the steps:
as §1

Experiment [8] addresses T5, ELF3 (Homo sapiens, UniProt P78545 1-371).
T5 sequence: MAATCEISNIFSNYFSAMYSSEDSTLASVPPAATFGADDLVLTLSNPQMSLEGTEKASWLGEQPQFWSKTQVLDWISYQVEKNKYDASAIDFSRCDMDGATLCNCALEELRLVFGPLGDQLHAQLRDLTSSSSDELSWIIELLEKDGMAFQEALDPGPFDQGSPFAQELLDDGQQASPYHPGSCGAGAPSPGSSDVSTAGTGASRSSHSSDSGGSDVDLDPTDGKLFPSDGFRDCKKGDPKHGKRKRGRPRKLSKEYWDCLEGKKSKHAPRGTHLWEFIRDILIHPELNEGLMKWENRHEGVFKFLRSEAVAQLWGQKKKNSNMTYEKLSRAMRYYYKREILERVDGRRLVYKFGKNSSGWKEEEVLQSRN
Particulars: protein: recombinant; tags: N-terminal GST; dsDNA, one strand shown. An outline of the steps: as §1

The target in experiment [9] is CRX (Homo sapiens, UniProt O43186 1-299). The following applies: protein: recombinant; tags: N-terminal GST; dsDNA, one strand shown. In outline: as §1
The target of experiment [10] is ETV1 (Homo sapiens, UniProt P50549 1-477). Particulars: protein: recombinant; tags: N-terminal GST; dsDNA, one strand shown. In outline: as §1
Experiment [11] has as its target T6, ERF (Homo sapiens, UniProt P50548 1-548).
T6 sequence: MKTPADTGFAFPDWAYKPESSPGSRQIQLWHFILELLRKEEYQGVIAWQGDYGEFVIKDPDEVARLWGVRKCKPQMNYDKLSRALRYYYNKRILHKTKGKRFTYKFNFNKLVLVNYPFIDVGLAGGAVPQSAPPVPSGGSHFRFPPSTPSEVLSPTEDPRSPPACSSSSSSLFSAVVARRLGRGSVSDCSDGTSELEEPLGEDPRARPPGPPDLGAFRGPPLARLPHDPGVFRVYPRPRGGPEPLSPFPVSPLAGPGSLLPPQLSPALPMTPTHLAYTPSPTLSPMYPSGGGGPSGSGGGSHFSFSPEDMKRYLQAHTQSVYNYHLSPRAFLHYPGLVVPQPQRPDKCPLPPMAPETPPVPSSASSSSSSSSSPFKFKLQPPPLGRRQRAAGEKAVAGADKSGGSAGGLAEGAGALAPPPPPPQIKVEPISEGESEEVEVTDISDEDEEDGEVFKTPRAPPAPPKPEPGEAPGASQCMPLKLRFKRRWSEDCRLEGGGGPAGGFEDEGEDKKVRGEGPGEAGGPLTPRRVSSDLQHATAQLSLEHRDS
The following applies: protein: recombinant; tags: N-terminal GST; dsDNA, one strand shown. An outline of the steps:
as §1

Experiment [12] concerns the target T7, ETV3L (Homo sapiens, UniProt Q6ZN32 1-361).
T7 sequence: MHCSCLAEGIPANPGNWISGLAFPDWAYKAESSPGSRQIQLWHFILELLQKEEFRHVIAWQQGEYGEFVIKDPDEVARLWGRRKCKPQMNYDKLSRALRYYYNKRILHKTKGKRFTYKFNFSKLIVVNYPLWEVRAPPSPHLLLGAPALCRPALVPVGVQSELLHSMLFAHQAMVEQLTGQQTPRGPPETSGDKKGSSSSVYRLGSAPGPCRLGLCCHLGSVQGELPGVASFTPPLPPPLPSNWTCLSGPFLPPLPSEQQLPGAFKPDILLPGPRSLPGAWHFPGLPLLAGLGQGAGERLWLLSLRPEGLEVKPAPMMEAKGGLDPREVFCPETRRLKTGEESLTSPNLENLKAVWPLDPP
The following applies: protein: recombinant; tags: N-terminal GST; dsDNA, one strand shown. An outline of the steps:
as §1

Experiment [13] addresses T8, ETS2 (Homo sapiens, UniProt P15036 1-469).
T8 sequence: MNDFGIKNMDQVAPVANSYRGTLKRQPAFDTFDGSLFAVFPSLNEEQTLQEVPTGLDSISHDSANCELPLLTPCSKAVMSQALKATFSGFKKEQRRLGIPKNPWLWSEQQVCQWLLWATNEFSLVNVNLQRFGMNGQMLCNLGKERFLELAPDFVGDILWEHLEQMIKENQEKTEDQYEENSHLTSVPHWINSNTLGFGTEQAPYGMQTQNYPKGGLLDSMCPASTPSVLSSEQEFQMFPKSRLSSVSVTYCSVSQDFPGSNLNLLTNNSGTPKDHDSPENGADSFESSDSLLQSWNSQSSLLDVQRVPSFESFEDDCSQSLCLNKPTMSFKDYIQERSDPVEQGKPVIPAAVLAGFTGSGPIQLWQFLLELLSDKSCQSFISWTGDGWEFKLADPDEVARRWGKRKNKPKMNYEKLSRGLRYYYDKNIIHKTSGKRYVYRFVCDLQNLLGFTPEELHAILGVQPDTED
Particulars: protein: recombinant; tags: N-terminal GST; dsDNA, one strand shown. An outline of the steps:
as §1

The target in experiment [14] is T9, SPDEF (Homo sapiens, UniProt O95238 1-335).
T9 sequence: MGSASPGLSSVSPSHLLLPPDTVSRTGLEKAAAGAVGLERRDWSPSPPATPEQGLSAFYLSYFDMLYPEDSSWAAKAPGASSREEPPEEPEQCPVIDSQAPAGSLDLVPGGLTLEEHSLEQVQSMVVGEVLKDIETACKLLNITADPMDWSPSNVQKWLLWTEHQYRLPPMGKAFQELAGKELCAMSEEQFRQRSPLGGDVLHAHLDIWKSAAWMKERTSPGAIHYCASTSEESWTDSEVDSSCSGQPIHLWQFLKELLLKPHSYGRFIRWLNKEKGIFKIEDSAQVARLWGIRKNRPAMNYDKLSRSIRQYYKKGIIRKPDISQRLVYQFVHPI
The following applies: protein: recombinant; tags: N-terminal GST; dsDNA, one strand shown. An outline of the steps:
as §1

Experiment [15] has as its target T10, ETV7 (Homo sapiens, UniProt Q9Y603 1-341).
T10 sequence: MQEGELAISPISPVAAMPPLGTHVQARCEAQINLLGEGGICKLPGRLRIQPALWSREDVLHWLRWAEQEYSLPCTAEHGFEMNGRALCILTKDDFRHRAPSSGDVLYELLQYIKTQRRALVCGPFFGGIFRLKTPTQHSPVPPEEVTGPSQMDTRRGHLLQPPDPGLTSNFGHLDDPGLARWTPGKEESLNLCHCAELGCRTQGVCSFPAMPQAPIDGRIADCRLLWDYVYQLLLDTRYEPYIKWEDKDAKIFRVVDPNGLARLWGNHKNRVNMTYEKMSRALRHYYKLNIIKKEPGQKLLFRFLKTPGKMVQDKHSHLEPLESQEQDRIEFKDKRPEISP
The following applies: protein: recombinant; tags: N-terminal GST; dsDNA, one strand shown. In outline:
as §1

For experiment [16], the target named is T11, ELF5 (Homo sapiens, UniProt Q9UKW6-2 1-255).
T11 sequence: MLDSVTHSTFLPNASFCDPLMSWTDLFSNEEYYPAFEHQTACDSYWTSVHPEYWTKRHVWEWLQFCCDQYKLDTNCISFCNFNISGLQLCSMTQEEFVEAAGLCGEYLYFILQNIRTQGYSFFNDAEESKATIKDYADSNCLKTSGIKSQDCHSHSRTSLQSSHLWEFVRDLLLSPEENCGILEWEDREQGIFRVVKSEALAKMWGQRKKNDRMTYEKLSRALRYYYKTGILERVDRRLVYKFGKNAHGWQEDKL
Particulars: protein: recombinant; tags: N-terminal GST; dsDNA, one strand shown. An outline of the steps:
as §1

Experiment [17] concerns the target T12, ETV3 (Homo sapiens, UniProt P41162-2 1-143).
T12 sequence: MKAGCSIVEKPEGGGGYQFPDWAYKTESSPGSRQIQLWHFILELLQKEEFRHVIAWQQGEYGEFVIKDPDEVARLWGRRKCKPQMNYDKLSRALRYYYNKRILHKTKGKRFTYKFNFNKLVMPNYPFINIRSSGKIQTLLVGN
The following applies: protein: recombinant; tags: N-terminal GST; dsDNA, one strand shown. In outline: as §1

The target of experiment [18] is ETV6 (Homo sapiens, UniProt P41212 1-452). Particulars: protein: recombinant; tags: N-terminal GST; dsDNA, one strand shown. In outline:
as §1

ETV6, sequence (P41212 whole entry): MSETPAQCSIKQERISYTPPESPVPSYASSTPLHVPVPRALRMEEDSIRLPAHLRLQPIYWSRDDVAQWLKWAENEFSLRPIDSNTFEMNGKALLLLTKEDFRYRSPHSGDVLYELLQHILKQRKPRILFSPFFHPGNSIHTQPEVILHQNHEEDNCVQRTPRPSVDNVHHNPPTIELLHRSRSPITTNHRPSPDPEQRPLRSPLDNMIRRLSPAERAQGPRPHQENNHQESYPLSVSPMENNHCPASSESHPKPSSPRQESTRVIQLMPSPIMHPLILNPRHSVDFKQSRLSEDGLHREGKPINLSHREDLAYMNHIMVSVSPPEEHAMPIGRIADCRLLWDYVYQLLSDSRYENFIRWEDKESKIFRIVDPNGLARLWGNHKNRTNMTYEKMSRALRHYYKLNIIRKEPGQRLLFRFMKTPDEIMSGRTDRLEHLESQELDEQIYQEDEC
HSF1, sequence (Q00613 whole entry): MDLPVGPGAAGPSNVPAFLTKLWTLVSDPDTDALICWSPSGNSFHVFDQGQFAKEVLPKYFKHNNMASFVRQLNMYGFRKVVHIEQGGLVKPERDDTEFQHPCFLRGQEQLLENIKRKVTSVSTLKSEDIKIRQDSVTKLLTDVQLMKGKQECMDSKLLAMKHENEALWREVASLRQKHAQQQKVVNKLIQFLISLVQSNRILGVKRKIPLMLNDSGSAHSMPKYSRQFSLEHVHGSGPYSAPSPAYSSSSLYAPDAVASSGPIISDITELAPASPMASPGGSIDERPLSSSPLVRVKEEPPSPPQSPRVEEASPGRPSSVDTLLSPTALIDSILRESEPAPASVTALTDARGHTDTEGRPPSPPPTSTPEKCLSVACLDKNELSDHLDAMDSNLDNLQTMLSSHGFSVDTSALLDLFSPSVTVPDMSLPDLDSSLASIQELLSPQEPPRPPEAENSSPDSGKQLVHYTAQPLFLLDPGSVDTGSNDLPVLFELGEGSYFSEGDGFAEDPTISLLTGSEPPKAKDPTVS
ETV5, sequence (P41161 whole entry): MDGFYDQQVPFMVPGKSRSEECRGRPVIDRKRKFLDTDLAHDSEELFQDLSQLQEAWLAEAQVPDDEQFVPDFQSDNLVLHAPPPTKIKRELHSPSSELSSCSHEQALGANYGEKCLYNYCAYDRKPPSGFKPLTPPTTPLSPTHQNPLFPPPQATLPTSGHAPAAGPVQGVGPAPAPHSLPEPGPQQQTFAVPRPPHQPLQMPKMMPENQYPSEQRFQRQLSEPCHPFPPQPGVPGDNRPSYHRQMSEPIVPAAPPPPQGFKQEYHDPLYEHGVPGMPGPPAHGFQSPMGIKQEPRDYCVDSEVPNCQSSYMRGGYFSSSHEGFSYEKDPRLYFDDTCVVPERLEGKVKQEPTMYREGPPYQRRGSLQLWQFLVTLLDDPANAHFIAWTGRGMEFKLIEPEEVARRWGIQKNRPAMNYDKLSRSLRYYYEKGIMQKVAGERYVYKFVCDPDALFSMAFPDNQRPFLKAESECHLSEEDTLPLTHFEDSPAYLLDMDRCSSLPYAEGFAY
ELF4, sequence (Q99607 whole entry): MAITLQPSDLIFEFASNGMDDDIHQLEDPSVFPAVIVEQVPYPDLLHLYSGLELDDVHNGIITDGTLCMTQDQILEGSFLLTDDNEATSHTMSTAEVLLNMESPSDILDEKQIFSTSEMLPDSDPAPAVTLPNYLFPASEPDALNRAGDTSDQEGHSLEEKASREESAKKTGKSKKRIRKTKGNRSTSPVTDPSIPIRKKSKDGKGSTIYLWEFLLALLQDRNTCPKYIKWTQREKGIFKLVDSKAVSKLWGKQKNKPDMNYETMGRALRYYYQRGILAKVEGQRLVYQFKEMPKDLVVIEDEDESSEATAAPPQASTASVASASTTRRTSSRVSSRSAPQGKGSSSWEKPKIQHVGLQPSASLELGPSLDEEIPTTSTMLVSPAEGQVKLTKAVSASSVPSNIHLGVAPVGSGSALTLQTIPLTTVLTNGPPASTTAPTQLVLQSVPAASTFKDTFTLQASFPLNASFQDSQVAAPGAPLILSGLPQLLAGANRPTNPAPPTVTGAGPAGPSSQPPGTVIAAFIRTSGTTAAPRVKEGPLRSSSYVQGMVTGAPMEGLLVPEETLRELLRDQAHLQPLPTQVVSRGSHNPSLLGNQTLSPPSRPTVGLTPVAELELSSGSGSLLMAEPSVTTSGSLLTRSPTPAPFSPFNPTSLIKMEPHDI
CRX, sequence (O43186 whole entry): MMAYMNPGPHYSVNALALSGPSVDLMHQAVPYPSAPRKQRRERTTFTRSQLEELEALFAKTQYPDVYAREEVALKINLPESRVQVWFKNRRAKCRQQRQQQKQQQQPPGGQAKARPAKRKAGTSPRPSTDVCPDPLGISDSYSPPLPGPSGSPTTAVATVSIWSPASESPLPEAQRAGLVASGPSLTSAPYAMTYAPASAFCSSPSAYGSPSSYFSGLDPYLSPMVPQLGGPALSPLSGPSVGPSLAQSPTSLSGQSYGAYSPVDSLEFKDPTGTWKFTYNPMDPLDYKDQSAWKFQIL
ETV1, sequence (P50549 whole entry): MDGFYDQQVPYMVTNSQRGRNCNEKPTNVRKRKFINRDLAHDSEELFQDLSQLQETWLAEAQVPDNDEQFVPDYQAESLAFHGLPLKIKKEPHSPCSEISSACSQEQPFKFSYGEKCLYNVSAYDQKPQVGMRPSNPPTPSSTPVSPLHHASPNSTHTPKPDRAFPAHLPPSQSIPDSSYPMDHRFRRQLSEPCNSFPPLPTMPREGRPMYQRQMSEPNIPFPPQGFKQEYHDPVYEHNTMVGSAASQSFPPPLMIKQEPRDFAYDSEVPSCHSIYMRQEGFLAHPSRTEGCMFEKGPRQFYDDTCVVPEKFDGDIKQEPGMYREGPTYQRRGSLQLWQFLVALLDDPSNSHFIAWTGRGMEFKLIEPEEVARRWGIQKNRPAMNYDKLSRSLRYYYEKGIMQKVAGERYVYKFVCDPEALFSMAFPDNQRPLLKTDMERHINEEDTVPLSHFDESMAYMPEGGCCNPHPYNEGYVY

Take GAACAA: the binding signal in experiment [1] was 1.11 fold enrichment (6-mer frequency, TF over GST control); in experiment [2] it was 1.18 fold enrichment (6-mer frequency, TF over GST control); in [3], 1.5 fold enrichment (6-mer frequency, TF over GST control); in experiment [4] it was 1.23 fold enrichment (6-mer frequency, TF over GST control); in experiment [5], 1.2 fold enrichment (6-mer frequency, TF over GST control); in experiment [6] it was 1.16 fold enrichment (6-mer frequency, TF over GST control). The binding signal in experiment [7] was 1.28 fold enrichment (6-mer frequency, TF over GST control); in [8] it was 1.22 fold enrichment (6-mer frequency, TF over GST control); in [9] it was 1.06 fold enrichment (6-mer frequency, TF over GST control); in experiment [10], 1.21 fold enrichment (6-mer frequency, TF over GST control); in [11], 1.24 fold enrichment (6-mer frequency, TF over GST control); in [12] it was 1.2 fold enrichment (6-mer frequency, TF over GST control). Moreover, the binding signal is 1.22 fold enrichment (6-mer frequency, TF over GST control) in experiment [13]; 1.14 fold enrichment (6-mer frequency, TF over GST control) in [14]; 1.17 fold enrichment (6-mer frequency, TF over GST control) in experiment [15]; 1.23 fold enrichment (6-mer frequency, TF over GST control) in experiment [16]; 1.18 fold enrichment (6-mer frequency, TF over GST control) in [17]; 1.25 fold enrichment (6-mer frequency, TF over GST control) in experiment [18].
